Compound activity deposited in PubChem by Broad Institute.
aSyn UTR act: Activators via SNCA 5'UTR binding, MLPCN. alpha-synuclein 5'UTR reporter, activators screen. activity score, % (tested at 7.5 µM), hits read low. 7.1% of 300,000 active; in the data active means activity score below about -60%
Each line names hits and unclear results; the compound was inactive in the other large screens. These entries were drawn from the full list.

CC(C)c1ccc(C2C3=C(COC3=O)Nc3cc4c(cc32)OCO4)cc1 (stereo not drawn)	none
O=C(Nc1cccc(Cl)c1)Nc1ccc(Br)cc1F	aSyn UTR act -115
O=C(Nc1ccc2c(c1)OCCO2)c1ccccc1	aSyn UTR act -98
CC(OC(=O)c1ccc2c(c1)OCCO2)C(=O)c1ccccc1 (stereo not drawn)	aSyn UTR act -133
Cc1ccc2nc(=O)c(NNc3ccccc3)cnc2c1	aSyn UTR act -217.6
CC(C)(CO)NC(=O)c1ccc2nc(Cc3cccc(Cl)c3)oc2c1	aSyn UTR act -101.8
CCOC(=O)Cn1c(=NC(=O)c2ccc([N+](=O)[O-])s2)sc2ccccc21	aSyn UTR act -179.5
CCCCSc1nc(C)cc(SCC(=O)N/N=C/c2cccc(OC)c2O)n1	none
O=C(CSc1ccc(F)cc1)Nc1ccc(N2CCOCC2)cc1	aSyn UTR act -74.1
COc1ccc(CSc2nnc(C)s2)cc1F	aSyn UTR act -127.4
Cn1ccsc1=NC(=O)c1ccc(S(C)(=O)=O)cc1	aSyn UTR act -62
CS(=O)(=O)N1N=C(c2ccccc2)CC1c1ccc2nccnc2c1 (stereo not drawn)	aSyn UTR act -77
CCCC(=O)Nc1nnc(-c2ccc3c(c2)OCO3)s1	aSyn UTR act -141
O=C(CSc1cccs1)NCCc1ccccc1	aSyn UTR act -64
Cc1cccc(C(=O)Nc2ccc3c(c2)ncn3C)c1	aSyn UTR act -112
CCOc1ccc(S(=O)(=O)NCc2ccccn2)cc1NC(=O)c1ccccc1F	none
Cc1ccccc1NC(=S)N=Nc1c(O)n(C)c2ccc(S(=O)(=O)N3CCOCC3)cc12	none
COc1ccccc1/C=C/c1nc(C#N)c(N(C)C)o1	aSyn UTR act -196.1
COc1ccc(N2C(=O)c3ccccc3NC2(C)C)cc1	aSyn UTR act -69
CC(C)CC(=O)Nc1ccc2c(c1)oc1ccccc12	aSyn UTR act -227.4
CCc1ccc(O)c(N=Cc2cccc(C)c2O)c1	aSyn UTR act -131
Cc1ccc(CNC(=O)/C=C/c2cccs2)cc1	aSyn UTR act -184.5
O=C(Nc1cccc2ncccc12)c1cc([N+](=O)[O-])ccc1Cl	aSyn UTR act -62
O=C(N/N=C/c1ccc(O)cc1O)c1ccc(CN2C(=O)c3cccc4cccc2c34)cc1	none
COc1cccc(Nc2nc(-c3ccc(O)cc3)cs2)c1	aSyn UTR act -191.1
COc1cccc(C(=O)Nc2ccc(C3CC3(Cl)Cl)cc2)c1 (stereo not drawn)	aSyn UTR act -169.2
COc1ccc(Nc2nc(-c3cccs3)cs2)cc1	aSyn UTR act -205
CC1CCCC(C)N1C(=O)c1cc(-c2cccs2)on1 (stereo not drawn)	aSyn UTR act -137
c1csc(CSc2nc3ccccc3s2)c1	aSyn UTR act -279.9
Cc1cc(C(=O)N/N=C/c2cc(Cl)cc([N+](=O)[O-])c2O)c2ccccc2n1	aSyn UTR act -63
C/C(=N\Nc1cc(N2CCOCC2)ncn1)c1ccccc1	aSyn UTR act -79.1
COC(=O)Nc1nc2c(s1)CCCC2	aSyn UTR act -86.8
Cc1ccc(-c2nc(NC(=O)c3nn(C)cc3[N+](=O)[O-])sc2C)cc1	none
C#CCSc1nnc(-c2cccc3ccccc23)o1	aSyn UTR act -104
C(=C\c1nc(N2CCCCCC2)c2ccccc2n1)/c1ccccc1	aSyn UTR act -71
CCOc1ccc(OCc2ccc(C(=O)NCc3ccncc3)o2)cc1	aSyn UTR act -67
O=C(NN=C1CCCC1)c1n[nH]c2c1CCCC2	aSyn UTR act -73
O=C1COc2ccc(C(=O)/C=C/c3ccccc3)cc2N1	aSyn UTR act -114
Cc1c(C(=O)NCc2cccnc2)sc2nc(-c3ccc(F)cc3)cn12	aSyn UTR act -144.2
COc1ccc(OC)c(C2CC(=O)N3CN(c4ccc(C)c(Cl)c4)CSC3=C2C#N)c1 (stereo not drawn)	aSyn UTR act -89.7
Cc1nc(/C=C/c2ccccc2)cc(/C=C/c2ccccc2)n1	aSyn UTR act -103.6
O=C(O)c1cccc(COc2ccc3c(c2)CCC3)c1	none
O=C(Nc1cccc([N+](=O)[O-])c1)c1[nH]ncc1Cl	aSyn UTR act -227
O=C(/C=C/c1ccc(-c2ccccc2[N+](=O)[O-])o1)c1ccccc1	aSyn UTR act -120
O=C(c1ccc(COc2ccc(Cl)cc2Cl)o1)N1CCCC1	aSyn UTR act -62.6
COc1ccc(N/N=C(/C)c2cnnc(-c3ccccc3)n2)cc1	aSyn UTR act -70.2
CCN(CC)C(=O)Oc1ccc2c(=O)c(-c3ccccc3)coc2c1	aSyn UTR act -90
CCn1c(CNc2ccc(OC)cc2)nnc1SCC(=O)N1CCCc2ccccc21	aSyn UTR act -70.4
O=C(Nc1nccs1)c1csc2c1CCCC2	aSyn UTR act -129
CC(C)(C)C1CCc2sc(-c3nnc(CCl)o3)cc2C1 (stereo not drawn)	aSyn UTR act -64
COc1ccc(C(=O)Nc2cc(C(=O)NCCc3ccccc3)ccc2Cl)cc1	aSyn UTR act -69.0
N#CCSc1ccc(-c2nc3ccccc3[nH]2)cn1	aSyn UTR act -239
Oc1ccc(/C=N/Nc2ccc3ccccc3c2)c(O)c1	aSyn UTR act -134.5
COc1ccc(/C=C2\CCC/C(=C\c3ccc(OC)c(OC)c3OC)C2=O)c(OC)c1OC	aSyn UTR act -71
Cc1cccc(NCc2ccc(O)c3ncccc23)c1C	none
COc1ccc(-c2nnc(NC(=O)c3ccc(S(=O)(=O)N4COCC4(C)C)cc3)o2)cc1	none
O=C(NNc1cccc(Cl)n1)c1ccc(Cl)cc1Cl	aSyn UTR act -81
c1ccc2c(c1)CC(N1CCCCC1)c1ccccc1S2 (stereo not drawn)	none
COc1ccc2nc3oc(C(=O)N4CCCCC4)cc3cc2c1	aSyn UTR act -192
O=c1c(-c2nc3ccccc3s2)cccn1Cc1ccc(Cl)cc1	aSyn UTR act -111
Cc1cccc(OCC(=O)Nc2cccc(O)c2)c1	aSyn UTR act -162
CCSc1ccc(/C(N)=N/OC(=O)c2cccs2)cn1	aSyn UTR act -120.4
CC(C)(C)NC(=O)C(=O)NNC(=O)c1cccc(F)c1	aSyn UTR act -89
COc1ccc(/C=C/c2noc(-c3ccccc3O)n2)cc1	aSyn UTR act -93
Cc1ccc2[nH]c3c(N4CCCCCC4)ncnc3c2c1	aSyn UTR act -127.1
COc1ccc(OC)c(Nc2cc(C)nc3ccc(C)cc23)c1	none
O=[N+]([O-])c1cccc(-c2ccc(SCc3ccccn3)nn2)c1	aSyn UTR act -96.7
COc1cccc(-c2nnc(SCc3cccnc3)o2)c1	aSyn UTR act -164
Cc1ccc(C(=O)Nc2ccc3c(c2)OCCO3)c(Cl)c1	none
Cn1ncc2c(O/N=C(\N)c3ccc(C(C)(C)C)cc3)ncnc21	none
CCC(C)C(=O)N1CCc2cc(-c3csc(N)n3)ccc21 (stereo not drawn)	aSyn UTR act -172
c1ccc(-c2ccc3ccccc3n2)cc1	aSyn UTR act -191.4
[2H]C(CCOS(N)(=O)=O)c1ccc(C(C)(C)C)cc1 (stereo not drawn)	none
N/C(=N\OC(=O)Cc1ccc(Cl)cc1)c1ccccn1	aSyn UTR act -154
Cc1nc(S(=O)(=O)N(C)Cc2ccccc2)c(C#N)c(C)c1Cl	aSyn UTR act -118
Cc1ccc(C(=O)Nc2nnc(-c3ccncc3)o2)cc1	aSyn UTR act -82
COc1ccc2c(=O)c(-c3ccccc3)coc2c1	aSyn UTR act -65
COC(=O)c1ccc2c(c1)C(=O)/C(=C/c1ccc(O)cc1)O2	aSyn UTR act -118
Cc1c(C(=O)N2CCOCC2)sc2nc(-c3ccccc3)cn12	aSyn UTR act -122.5
